Hit rate of the full screen: of about 16,000 compounds, about 2,600 (16%) were called active. About 20% were inconclusive and are not listed. The call rests on the fitted dose curve; in most records, active means well fitted curve in the direction sought with a large enough effect; inconclusive means small, poorly fitted or top-dose-only effect, or effect the other way; inactive means no such curve, though single readings can be large or run the other way. Not all results are given here.
On the % scale 0 is the no-effect control and ±100 the full control effect.

Sequence of Cytochrome P450 2D6 (Homo sapiens) (P10635 whole entry, looked up): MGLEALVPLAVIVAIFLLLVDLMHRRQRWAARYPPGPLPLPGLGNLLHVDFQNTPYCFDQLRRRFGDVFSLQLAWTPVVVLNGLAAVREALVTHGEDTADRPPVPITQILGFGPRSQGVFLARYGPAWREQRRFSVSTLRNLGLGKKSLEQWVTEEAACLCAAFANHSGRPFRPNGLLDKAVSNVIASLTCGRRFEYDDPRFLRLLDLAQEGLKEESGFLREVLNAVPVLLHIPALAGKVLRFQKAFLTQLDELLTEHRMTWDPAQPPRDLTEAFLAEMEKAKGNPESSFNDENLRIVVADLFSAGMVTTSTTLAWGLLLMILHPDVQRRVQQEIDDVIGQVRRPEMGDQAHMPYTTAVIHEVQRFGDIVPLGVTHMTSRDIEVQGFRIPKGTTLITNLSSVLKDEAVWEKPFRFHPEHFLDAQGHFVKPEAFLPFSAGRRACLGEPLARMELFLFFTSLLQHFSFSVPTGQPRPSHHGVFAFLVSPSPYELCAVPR

The test addresses Cytochrome P450 2D6 (Homo sapiens) (UniProt P10635). In words: Cytochrome panel assay with activity outcomes. The conditions noted are these: recombinant CYP, pro-luciferin dealkylation, luminescence, p450-cyp2d6; series mostly up to 57.1 µM.
For orientation: AC50 means the concentration at which the activity in the assay is half-maximal. `CCOC(=O)c1c(NC(=S)NC(=O)c2cnn(CC)c2)sc2c1CCC(C)C2` (stereo unspecified): the AC50 result was “inactive”.

For `O=C(O)c1cccc(CN2CCCCC2)c1`, the half-maximal activity concentration (AC50) is 1 µM (active).

Take `Cc1ccc(O)c(-c2cc(C(F)(F)C(F)F)nc(-c3ccccc3)n2)c1`: the AC50 entry is “inactive”.

In the case of `COc1cnc(-c2ccccc2)nc1Oc1cccc(C)c1`, the AC50 result is “inactive”.

`COc1cc2c(cc1OC)CN(CC(=O)Nc1ccc3c(c1)OCO3)CC2`: the concentration at half-maximal activity (AC50) is 8.91 µM (active).

Consider `COc1ccc(C[C@H](N)C(=O)N[C@@H]2[C@H](O)[C@H](n3cnc4c(N(C)C)ncnc43)O[C@@H]2CO)cc1`, for which the AC50 result was “inactive”.

`COC(=O)C1=C(C)NC(C)=C(C(=O)OC(C)C)C1c1cccc2nonc12` (stereo unspecified): the AC50 entry was “inactive”.

In the case of `CC(NC(=O)c1ccc(N2CCCC2=O)cc1)c1ccccc1` (stereo unspecified), the AC50 is 7.94 µM (active).

Consider `COc1cccc(/C=N\NC(=O)C2C(=O)NCC2c2ccccc2)c1O` (stereo unspecified), for which the AC50 result is “inactive”.

In the case of `CC(Cc1ccccc1)N/C=C1\CC(=O)NC1=O` (stereo unspecified), the AC50 result is “inactive”.

Take `CC(C)(C)NC[C@H](O)c1cc(O)cc(O)c1`: the AC50 entry was “inactive”.

On to `Cc1cc(C)c(NC(=O)CSc2nnc(Cc3cccn3C)n2-c2ccc(F)cc2)c(C)c1`, for which the AC50 entry was “inactive”.

On to `CC(=O)NCCNc1ccnc(-c2ccccc2C(F)(F)F)n1`, for which the AC50 entry was “inactive”.

For `CCC(CC)C(=O)Nc1cccc(/C(C)=N\NC(=O)c2ccc(C)s2)c1`, the AC50 result is “inactive”.

For `Cc1ccc(CN2CC34C=CC(O3)C(C(=O)NCc3ccco3)C4C2=O)cc1` (stereo unspecified), the AC50 entry was “inactive”.

As for `CC(C)N1CCN(c2ccc(OC[C@@H]3CO[C@@](Cn4cncn4)(c4ccc(Cl)cc4Cl)O3)cc2)CC1`, the activity, negative = inhibition was -9.52% [at 25.6 µM] (inactive).

Consider `CCOc1cc(C)ccc1OCc1nnc(SCC(=O)c2cccc([N+](=O)[O-])c2)n1C`, for which the AC50 result is “inactive”.

As for `Cn1c(N/N=C/c2c[nH]c3ccccc23)nc2ccccc21`, the AC50 was 7.94 µM (active).

As for `Cn1c(=O)c2[nH]c(COCc3nc4c([nH]3)c(=O)n(C)c(=O)n4C)nc2n(C)c1=O`, the activity, negative = inhibition is 3.11% [at 11.4 µM] (inactive).

Turning to `CCNc1ncc2nc(-c3ccc(OC)cc3)c(=O)n(Cc3cccs3)c2n1`, the AC50 result was “inactive”.

Take `O=C(O)c1ccc(C(=O)Nc2cccc3ccccc23)c(C(=O)O)c1`: the activity, negative = inhibition was 10.4% [at 11.4 µM] (inactive).

As to `CN(C)c1ccc(O)c2c1C[C@H]1C[C@H]3[C@@H](N(C)C)C(=O)C(C(N)=O)=C(O)[C@]3(O)C(=O)C1=C2O`, the AC50 result was “inactive”.

For `O=C(CCN1CCCCC1)c1csc2ccccc12`, the AC50 is 1 µM (active).

Turning to `[O-][n+]1c(CN2CCCCC2)nc2cccc3c2c1-c1ccccc1-3`, the activity, negative = inhibition is -13.1% [at 11.4 µM] (inactive).

Turning to `NCCNC(=O)c1ccc(Cl)cc1`, the AC50 entry is “inactive”.

In the case of `O=S(=O)(O)c1cc(N=[N+]([O-])c2cc(S(=O)(=O)O)c3ccccc3c2)cc2ccccc12`, the activity, negative = inhibition was -20.1% [at 11.4 µM] (inactive).

Turning to `CCc1cc2c(nc1CC)CCN(CC/C(C)=N/OCC[C@@H]1C=C[C@H](OC(C)=O)[C@H](COC(C)=O)O1)C2`, the activity, negative = inhibition is -5.93% [at 11.4 µM] (inactive).

For `Cc1ccc(S(=O)(=O)NCc2cccc([N+](=O)[O-])c2)cc1`, the activity, negative = inhibition was 1.17% [at 11.4 µM] (inactive).

For the molecule `COc1cc(C2C(C#N)=C(N)N(Nc3ccccc3)C3=C2C(=O)CC(C)(C)C3)ccc1OCc1ccccc1` (stereo unspecified), the AC50 result was “inactive”.

Regarding `CCOC(=O)N/N=C1/C[C@@H](O)[C@@H](O)[C@@H]2[C@@H]3C(=O)N(Cc4ccc5c(c4)OCO5)C(=O)[C@H]3CC[C@@H]12`, the activity, negative = inhibition was 6.47% [at 11.4 µM] (inactive).

Consider `COc1ccccc1NC(=O)CSc1nc2ccccc2cc1Cc1ccccc1`, for which the AC50 entry is “inactive”.

For the molecule `O=C(CSc1nnnn1-c1ccccc1)NCc1cccs1`, the AC50 was 2.51 µM (active).

For `COC(=O)CSc1nnc(CNc2ccc(Cl)cc2)n1-c1ccccc1`, the AC50 result is “inactive”.

`COc1ccccc1Cn1c(=S)[nH]c2cc(C(=O)N3CCN(C)CC3)ccc2c1=O`: the AC50 entry was “inactive”.

On to `CN(C)c1ccccc1CN1CCCN(Cc2ccccc2N(C)C)C1c1ccncc1`, for which the AC50 was 1.26 µM (active).

As for `O=S(=O)(O)c1cc(O)c2c(N=Cc3ccccc3O)cc(S(=O)(=O)O)cc2c1`, the activity, negative = inhibition is -8.82% [at 11.4 µM] (inactive).

Regarding `O=C(COC(=O)c1cccc(S(=O)(=O)N2CCN(c3ccccc3)CC2)c1)NCc1ccco1`, the AC50 entry is “inactive”.

Turning to `CO[C@H]1COC(=O)C/C=C\[C@H](C)[C@@H](NS(=O)(=O)c2ccc(C)cc2)COC(=O)C/C=C\[C@@H]1C`, the activity, negative = inhibition is 3.82% [at 11.4 µM] (inactive).

With `CC(C)(C)NC[C@H](O)COc1cccc2c1CCCC2=O`, the AC50 result is “inactive”.

Regarding `Cn1cc(C(=O)c2cccc(Cl)c2Cl)cc1C(=O)O`, the AC50 result was “inactive”.

Consider `CN(C)c1nc(N)c(C(=O)N=C(N)N)nc1Cl`, for which the AC50 result is “inactive”.

`N#Cc1cccc(-c2nc3cnc(N4CCOCC4)nc3n(C[C@H]3CCCO3)c2=O)c1`: the AC50 entry was “inactive”.

With `Nc1c(S(N)(=O)=O)cc(S(N)(=O)=O)cc1S(N)(=O)=O`, the activity, negative = inhibition is 18.8% [at 11.4 µM] (inactive).

For the molecule `CCOc1ccc(N(C(C)C(=O)NC(C)CC)S(C)(=O)=O)cc1` (stereo unspecified), the AC50 result is “inactive”.

On to `Cc1nc(SCC(=O)c2ccc(F)cc2)c([N+](=O)[O-])[nH]1`, for which the AC50 was 10 µM (active).

As to `CCOc1cc(/C=C2\N=C(C)OC2=O)cc(Br)c1OCC(=O)OC`, the AC50 result was “inactive”.

For `C/C(=N/NC(=O)c1cccs1)c1ccc(NC(=O)COc2ccc(Cl)cc2Cl)cc1`, the AC50 result was “inactive”.

With `NS(=O)(=O)c1ccc(N=Nc2ccc(O)c(C(=O)O)c2)cc1`, the activity, negative = inhibition was -7.58% [at 11.4 µM] (inactive).

As to `Cc1ccc(OCC(=O)N/N=C\c2c(C)n(C)c3ccccc23)c([N+](=O)[O-])c1`, the AC50 entry is “inactive”.

Regarding `CCOC(=O)[C@H](N)/C=C(\C)CP(=O)(O)O`, the AC50 is 2 µM (active).

Turning to `Cc1ccc(/C=C/c2nnc(-c3ccc(C)cc3)o2)cc1`, the AC50 result was “inactive”.

Regarding `C[C@]1(c2ccccc2)OC(C(=O)O)=CC1=O`, the AC50 result is “inactive”.

Regarding `CSc1nc(C)c(CCOC(=O)c2ccccc2)c(=O)[nH]1`, the AC50 result is “inactive”.

Take `O=C1[C@H]2[C@H]3[C@H](O)[C@H](O)C/C(=N/OC[C@@H](O)COCc4ccco4)[C@H]3CC[C@@H]2C(=O)N1Cc1ccc2c(c1)OCO2`: the activity, negative = inhibition was 3.67% [at 11.4 µM] (inactive).

For `Cc1cc(=O)oc(C)c1C(=O)NCc1cccnc1`, the AC50 result was “inactive”.

Regarding `CCNc1ncc2nc(-c3ccc(OC)cc3)c(=O)n(-c3ccc(OC)cc3)c2n1`, the AC50 result is “inactive”.

`O=C(c1ccco1)N1CCC2(CC1)CCN(c1ccc(-c3ccccc3)cc1)CC2`: the AC50 result was “inactive”.

With `O=C(Nc1ccc(Cl)cc1Cl)c1cccc(N2C(=O)C=CC2=O)c1`, the AC50 entry was “inactive”.

As for `CN1CCN(c2ncc3nc(-c4cccs4)c(=O)n(C[C@H]4CCCO4)c3n2)CC1`, the AC50 result is “inactive”.

On to `COc1ccc(NC(=O)c2cc(-c3ccccc3Cl)no2)cc1`, for which the AC50 entry is “inactive”.

Regarding `Cn1sc(NC(=O)c2ccccc2)nc1=O`, the AC50 result is “inactive”.

For `O[C@@H](c1cc(-c2ccc(Cl)cc2)nc2ccccc12)[C@@H]1CCCCN1`, the AC50 is 0.631 µM (active).

Turning to `Cc1cccc(NC2=NC(=S)N(c3ccc(C(=O)O)cc3)C23CCCCC3)c1`, the AC50 result was “inactive”.

Take `COc1ccccc1N1CCN(CCn2c(=O)[nH]c3c([nH]c4ccccc43)c2=O)CC1`: the AC50 result is “inactive”.

In the case of `COc1ccc(C(=O)NN)cc1COc1ccc(Br)cc1`, the half-maximal activity concentration (AC50) is 12.6 µM (active).

Regarding `COc1ccc(C2C(C(=O)c3ccco3)=C(O)C(=O)N2Cc2cccnc2)cc1OC` (stereo unspecified), the AC50 result is “inactive”.

As for `Nc1ccccc1C(=O)/C=C\c1ccc2c(c1)OCO2`, the AC50 was 3.16 µM (active).

On to `CCOC(=O)CSCC(NC(=O)OC(C)(C)C)C(=O)OCC` (stereo unspecified), for which the AC50 result was “inactive”.

For the molecule `BrC(c1cccc2ccccc12)c1cccc2ccccc12`, the activity, negative = inhibition was 11.2% [at 11.4 µM] (inactive).

For the molecule `O=C(OCc1ccc(Cl)cc1Cl)c1cccnc1Cl`, the concentration at half-maximal activity (AC50) was 15.8 µM (active).

As to `COCC(=O)N1CCC2(CCCN(C(=O)Nc3ccc(OC)cc3)C2)CC1`, the AC50 result is “inactive”.

Consider `O=C(CC(c1ccccc1)c1ccccc1)Nc1ccc2c(c1)OCCO2`, for which the AC50 is 0.251 µM (active).

Consider `C=CC[n+]1c(-c2ccc(C)cc2)csc1NNC(=O)Nc1ccccc1`, for which the AC50 is 3.16 µM (active).

`COc1ccc(-n2nc(C(=O)NCC(=O)Nc3ccccn3)c3ccccc3c2=O)cc1`: the AC50 entry was “inactive”.

As to `Cc1cccc(N(CC(=O)N2CCOCC2)S(C)(=O)=O)c1`, the AC50 entry was “inactive”.

With `OCCCCNCc1ccc(OCc2ccccc2Cl)cc1`, the AC50 is 3.55 µM (active).

`C/C(=C\c1ccc(Cl)cc1)C(C)(C)C(=O)O`: the activity, negative = inhibition was 6.46% [at 11.4 µM] (inactive).

For `COc1ccc(C(=O)N2CCC[C@@]3(CCN(Cc4ccccc4)C3)C2)cc1`, the AC50 is 7.94 µM (active).

Take `CC1(C)N=C(N)N=C(N)N1CCCCc1ccccc1`: the AC50 was 3.16 µM (active).

In the case of `CCOC(=O)N1CCN(C(=O)CNS(=O)(=O)c2cccs2)CC1`, the AC50 result was “inactive”.

For `CC(C)Sc1cc(N2CCCC2)nc(-c2ccc(F)cc2)n1`, the AC50 result is “inactive”.

With `CC[C@H](CN(C)C)C(=O)c1ccco1`, the activity, negative = inhibition was -4.86% [at 11.4 µM] (inactive).

Turning to `Cc1cccc(C(=O)O/N=C(\N)c2cccc([N+](=O)[O-])c2)c1`, the AC50 result was “inactive”.

As to `COc1ccc(C(=O)N2CCC3(CCN(Cc4ccc(C#N)cc4)CC3)CC2)cc1`, the AC50 entry is “inactive”.

In the case of `Cc1cnc(CNc2cc(-c3cccc(C#N)c3)ncn2)cn1`, the AC50 entry is “inactive”.

Turning to `O=C(C1=C(O)C(=O)N(Cc2ccco2)C1c1ccccc1)c1cccs1` (stereo unspecified), the AC50 entry is “inactive”.

For `COC(=O)[C@@H]1CC[C@H](C)[C@@H](c2ccc(C)cc2)N1C(=O)c1ccc(/C=N\OCC[C@@H]2C=C[C@H](OC(C)=O)[C@H](COC(C)=O)O2)cc1`, the activity, negative = inhibition was 6.79% [at 11.4 µM] (inactive).

In the case of `COC(=O)c1cc2c(ccn2-c2ccc(F)cc2)n1C(C)C`, the AC50 entry was “inactive”.

With `COCCNC(=O)c1onc(CSc2ccc(Cl)cc2)c1C(=O)O`, the AC50 result is “inactive”.

Take `Cc1nn(Cc2ccc(Cl)cc2)c(C)c1NC(=O)CSc1nc2c(c(C(F)(F)F)n1)CCc1ccccc1-2`: the AC50 result is “inactive”.

Regarding `Cn1c(=O)c(-c2ccc(Cl)cc2)nc2cnc(N3CCOCC3)nc21`, the AC50 entry was “inactive”.

Turning to `O=C1c2ccccc2-c2n[nH]c3cccc1c23`, the AC50 is 0.398 µM (active).

Turning to `COc1ccc(/C=C(/NC(C)=O)C(=O)O)cc1`, the AC50 entry was “inactive”.

With `O=S(=O)(c1ccccc1)N1CCC2(CCN(C(c3ccccc3)c3ccccc3)CC2)CC1`, the AC50 result was “inactive”.

Consider `O=S(=O)(c1ccccc1)N1CCC2(CCCN(c3ccccn3)C2)CC1`, for which the AC50 was 12.6 µM (active).

Consider `O=c1[nH]cc(CS(=O)(=O)Cc2c[nH]c(=O)[nH]c2=O)c(=O)[nH]1`, for which the activity, negative = inhibition is -1.45% [at 11.4 µM] (inactive).

Source of the values: PubChem BioAssay AID1851 (National Center for Advancing Translational Sciences (NCATS), 2009).
